Measurements as given in PubChem BioAssay (EPA / NIEHS).
Active and inactive are the calls of the source. The calls were made as follows: active = hit-call score of the fitted dose curve at least 0.9, where 1 is the maximum; inactive = score below 0.9.

Assay: UKN5_HCS_SBAD2_neurite_outgrowth: University of Konstanz (UKN) Leist Lab Neurite Outgrowth Assay in human iPSC-derived immature Dorsal Root Ganglia Neurons (UKN5) (AID 2284070)
Conditions: actives raise or lower the signal
Description: UKN5_HCS_SBAD2 is a cell-based, multiplexed-readout assay screening for neurite outgrowth and cell viability that uses SBAD2 (peripheral neurons differentiated from iPSC), a human peripheral nervous system cell line, with measurements taken at […] after chemical dosing in a microplate: 96-well plate. UKN5, also referred to as PeriTox, is an assay that uses human iPSC line SBAD2 as a model of peripheral neurons. Following 24 hr chemical exposures in multi-well plates, neurite area is evaluated as a marker of neurite outgrowth using high-content imaging of cells stained with calcein-AM. Cell viability is assessed using stain Hoechst H-33342.UKN5_HCS_SBAD2_neurite_outgrowth is an assay component measured from the UKN5_HCS_SBAD2 assay. It is designed to make measurements of neurite outgrowth, a form of morphology reporter, as detected with Fluorescence intensity signals by HCS Fluorescent Imaging.The assay endpoint UKN5_HCS_SBAD2_neurite_outgrowth was analyzed with bidirectional fitting relative to DMSO as the negative control and baseline of activity. Using a type of morphology reporter, gain or loss-of-signal activity can be used to understand developmental effects. To generalize the intended target to other relatable targets, this assay endpoint is annotated to the neurodevelopment intended target family, where the subfamily is neurite outgrowth. […]

CC1=C(/C=C/C(C)=C/C=C/C(C)=C/C(=O)O)C(C)(C)CCC1
outcome: inactive

CN1CCC[C@H]1c1cccnc1
outcome: inactive
